CRE Fsk mod – alters forskolin-stimulated CRE reporter signaling in CHO cells. AID 662. CHO CRE-bla reporter (cAMP response element driving beta-lactamase), forskolin EC10, beta-lactamase ratio. hit rate 2.5% among 71,000. Potency, µM (highest dose often 38.2 µM), for the others: top-dose activity change, negative = inhibition, actives largely listed as activators; active means well fitted activation curve with a large enough effect in the signal ratio, with a control signal flat, not every such curve was filed as active; inconclusive means small, poorly fitted or top-dose-only effect, or effect the other way, or a change in a side signal; the % refers to the signal ratio; further: % of control where 0% means no effect
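Reporter-gene assay: CHO cells with beta-lactamase behind cAMP responsive elements, co-treated with compound and EC10 NKH 477 for 3 hours at 37 degrees Celsius. Activity came from the 460/530 nm CCF4 emission ratio.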
ALOX15B inhib – inhibitors of human 15-lipoxygenase 2 (ALOX15B); O15296; purified 15hLO-2, xylenol orange hydroperoxide absorbance; Potency, µM (doses to about 57.1 µM), inactives show at the top dose activity change, negative = inhibition, most hits filed as inhibitors; hit rate 0.56% among 110,000; further: on the % scale 0 is the no-effect control and ±100 the full control effect; nearly all actives have a fitted effect of over 60% in size
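Read-out: hydroperoxide product oxidises ferrous iron, measured as xylenol orange complex via the 573-to-405 nm absorbance ratio after 30 min. Reaction: 50 nM enzyme, 15 min compound preincubation, 45 uM arachidonic acid, 90 min RT, Hepes pH 7.5 with Triton X-100.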
ERK AVP inh – vasopressin-driven ERK pathway inhibition | hit rate 0.99% among 72,000 | AID 995 | Potency, µM (series often up to 57.5 µM), inactives show top-dose activity, negative = inhibition, actives largely listed as inhibitors | HEK293-V1b, vasopressin-stimulated pERK AlphaScreen; further: on the % scale 0 is the no-effect control and ±100 the full control effect; nearly all actives have a fitted effect of over 55% in size
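Phosphorylated ERK1/2 detected via AlphaScreen bead proximity in lysates of V1b-expressing HEK293 cells given 25 nM vasopressin for 5 min after 30 min compound exposure (37 °C). AC50 from Hill equation; basal DMSO 0%, vasopressin 100%.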
ALOX15 inhib – 15-hLO (ALOX15) enzyme inhibition | purified 15hLO-1, xylenol orange hydroperoxide absorbance | Potency, µM (titrated, usually from 57.1 µM), for inactives: at the highest dose activity change, negative = inhibition, usual class: inhibitors | hit rate 1.4% among 74,000 | AID 887; further: on the % scale 0 is the no-effect control and ±100 the full control effect; nearly all actives have a fitted effect of over 55% in size
Target sequence (P16050 whole entry, looked up): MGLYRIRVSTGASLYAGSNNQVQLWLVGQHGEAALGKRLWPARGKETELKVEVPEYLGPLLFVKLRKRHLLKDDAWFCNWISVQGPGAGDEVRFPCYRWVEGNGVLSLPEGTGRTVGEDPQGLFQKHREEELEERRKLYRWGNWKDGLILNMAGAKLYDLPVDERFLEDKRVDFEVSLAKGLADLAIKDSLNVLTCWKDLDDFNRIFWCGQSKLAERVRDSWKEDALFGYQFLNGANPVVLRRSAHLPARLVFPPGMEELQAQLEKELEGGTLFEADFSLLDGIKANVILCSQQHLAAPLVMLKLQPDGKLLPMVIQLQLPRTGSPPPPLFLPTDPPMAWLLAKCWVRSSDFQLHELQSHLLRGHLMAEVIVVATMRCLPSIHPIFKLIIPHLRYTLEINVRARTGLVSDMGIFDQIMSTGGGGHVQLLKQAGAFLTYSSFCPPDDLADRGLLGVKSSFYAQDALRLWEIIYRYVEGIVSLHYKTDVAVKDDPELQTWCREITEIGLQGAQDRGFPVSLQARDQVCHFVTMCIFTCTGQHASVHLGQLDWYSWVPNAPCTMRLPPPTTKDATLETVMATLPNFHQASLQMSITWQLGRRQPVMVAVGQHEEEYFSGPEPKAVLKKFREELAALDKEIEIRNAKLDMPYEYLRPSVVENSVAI
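Purified human 15hLO-1 (40 nM) in 25 mM Hepes pH 7.5, 0.01% Triton X-100, preincubated 15 min RT with compound, then 50 uM arachidonic acid for 6 min. Hydroperoxide read by ferrous/xylenol orange, 30 min; 573/405 nm absorbance ratio gave progress.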
* = called active by the depositor; ? = inconclusive; · = no result shown; [ ] = remark or other dose. Most compounds without a hit are left out; they make up all but 3.2% or so of the library. Unless noted, the call rests on the fitted dose curve; in most records, active means well fitted inhibition curve with a large enough effect; inconclusive means small, poorly fitted or top-dose-only effect; inactive means no such curve, though single readings can be large or run the other way. Potency means the concentration at half of the fitted maximal effect.

SMILES	CRE Fsk mod	ALOX15B inhib	ERK AVP inh	ALOX15 inhib
COc1ccccc1-c1nc(NCc2cccnc2)c2ccccc2n1	?	-7.9%	-5.3%	?
CN(CC(=O)O)Cc1c[nH]c2ccccc12	-16.6%[7.6 µM]	2.4%[11.4 µM]	9.2%[11.5 µM]	-1.1%[11.4 µM]
COc1ccc(OC)c(C2=Nn3c(nnc3-c3ccco3)SC2)c1	·	-7.2%	·	·
CCn1c(=O)c(C)nn2c3ccccc3nc12	12.6µM*	3.4%	-23.4%	2.5%
CCCCN1CCC(CCC(=O)c2cc(Cl)c(N)cc2OC)CC1	-9.8%	16.3%	-6.2%	-15.8%[25.6 µM]
CN(C)C(=O)c1ccc(-c2cncnc2NCCc2cnc[nH]2)cc1	-10.8%	-3.3%	-10.6%	10.3%
CCn1cc(C(=O)OCC(=O)OC2CC(C)CCC2C(C)C)c(=O)c2ccc(C)nc21 (configuration not stated)	?	-20.9%	25.1µM*	4.0%
COc1ccccc1OCC(=O)Nc1ccc(O)cc1C(=O)O	-20.7%	1.7%	-10.4%	5.8%
CCN(CC)c1ccc(NS(=O)(=O)c2ccc3c(c2)oc(=O)n3C)c(C)c1	-29.9%	-7.1%	?	20µM*
Cc1nn(C)c(C)c1CNC(=O)c1cc2n(n1)C(C(F)(F)F)CC(c1cccs1)N2 (configuration not stated)	3.7%	1.0%[2.29 µM]	31.6µM*	-25.3%
COc1ccc(N2C(=O)CC(Nc3ccc(N4CCOCC4)cc3)C2=O)c(OC)c1 (configuration not stated)	2.1%	31.6µM*	-35.7%	?
Cc1ccc(NC(=O)CN2C(=O)S/C(=C\c3cc(C)n(C)c3C)C2=O)cc1	·	15.8µM*	·	·
Cc1cc2c(ccc3[nH]onc32)n1	-7.8%	-11.0%	?	20µM*
Cc1nc2cnc(N(C)C)nc2n(C)c1=O	?	2.1%	15.8µM*	0.4%
Oc1ccc2c(c1)oc1cc(O)ccc12	?	-23.6%	-10.6%	12.6µM*
COc1ccc(-c2nc(CS(=O)(=O)CC(=O)NCCc3cc(OC)ccc3OC)c(C)o2)cc1	2.8%	·	19.0%	-13.0%
CC(=O)Nc1nc(NC(C)=O)c2[nH]c(CO)nc2n1	6.8%[7.6 µM]	-4.1%[11.4 µM]	7.9%[11.5 µM]	10.3%[11.4 µM]
C=C(c1ccc(O)cc1)c1ccc(O)cc1	-19.3%	?	-1.0%	-28.1%
CCN(CCCn1c(=S)[nH]c2ncccc2c1=O)c1ccccc1	?	-3.1%	0.1%	-0.9%
CCn1c2ccccc2c2nnc(SCC(=O)Nc3ncccn3)nc21	10µM*	2.1%	-24.2%	-2.6%
O=C(O)c1ccc(NC(=S)NC(NC(=O)c2ccco2)C(Cl)(Cl)Cl)cc1 (configuration not stated)	·	-3.5%	·	·
O=C(Nc1nc2ccccc2s1)C1CCCN1S(=O)(=O)c1ccc(Cl)cc1 (configuration not stated)	?	-5.8%	20µM*	?
O=c1cc(-c2cccc(O)c2)oc2cc(O)ccc12	?	-4.2%	-0.8%	2.5%[25.6 µM]
COc1ccc(N2CCN(c3nc(=S)n(-c4ccccc4)c(C)c3C(C)=O)CC2)cc1	-3.9%	-4.0%	?	15.8µM*
CCn1cc(C(=O)OCc2ccccc2)c(=O)c2ccc(C)nc21	12.6µM*	-0.6%	?	-9.2%
SMILES	CRE Fsk mod	ALOX15B inhib	ERK AVP inh	ALOX15 inhib
c1ccc(-n2nnc3c(N4CCOCC4)ncnc32)cc1	?	11.6%	-14.5%	-12.2%
Cc1cc(C)c(C)c(S(=O)(=O)NCCC(=O)O)c1C	·	·	·	-0.9%
Cn1cc(C2=C(c3cn(CCCSC(=N)N)c4ccccc34)C(=O)NC2=O)c2ccccc21	·	-10.2%	2µM*	20µM*
Nc1nc(CN2CCN(c3ccccc3)CC2)nc(N2CCCc3ccccc32)n1	-15.5%	21.3%	-23.0%	4.3%
O=c1c(-c2ccc(Cl)cc2)nc2cnc(N3CCOCC3)nc2n1-c1ccccc1	?	-6.3%	2.4%	2.4%
CCc1nc(N)c(C#N)c(-c2ccc(O)c(OC)c2)c1C	10µM*	1.2%	?	2.3%
COc1cc(Cl)ccc1NC(=O)COc1ccccc1C(=O)N1CCN(c2ccc(O)cc2)CC1	?	?	-8.3%	25.1µM*
O=c1c(O)c(-c2ccccc2)oc2cc(O)cc(O)c12	?	-17.3%	14.7%	-24.2%[25.6 µM]
CCn1c2ccccc2c2nnc(SCC(=O)NC(CC(C)C)C(=O)OC)nc21 (configuration not stated)	7.94µM*	-8.4%	-8.2%	-5.1%
Cc1c(-c2ccccc2)nc(N)c(C#N)c1-c1ccco1	10µM*	?	-12.4%	-12.2%
CN(C)c1ncc2nc(-c3ccc(F)cc3)c(=O)n(C3CC3)c2n1	2µM*	-2.2%	28.2%	?
CCC(Sc1nc2n[nH]c(C)c2c(=N)n1-c1ccc(C)c(Cl)c1)C(=O)N1CCOCC1 (configuration not stated)	?	-2.2%	11.9%	-2.9%
CCOC(=O)c1c(NC(=O)c2nn(CC)cc2Br)sc2c1CCCCC2	14.7%	4.5%[2.29 µM]	-1.3%	?
COc1cccc(C2=CC(c3ccc(C)cc3)n3ncnc3N2)c1 (configuration not stated)	?	-4.1%	1.4%	-12.1%
COc1ccc(-c2coc3c(OC)c(OC)cc(O)c3c2=O)cc1	·	-7.9%	?	-4.8%
CCOC(=O)c1c(C)oc2c1c1c(c3ccccc32)OCN(Cc2cccnc2)C1	-11.0%	14.8%	-3.0%	2µM*
Cn1cccc1Cc1nnc(SCC(=O)Nc2ccc3c(c2)OCO3)n1CCc1ccccc1	-16.3%	·	15.8µM*	?
COc1ccc(Cn2c(=O)n(Cc3ccco3)c(=N)c3c4c(sc32)COC(C)(C)C4)cc1	?	11.6%	?	-19.0%
CC(C)c1ccc(Cn2ccc3c4c(N)nc(NC5CC5)nc4ccc32)cc1	12.6µM*	23.6%	-12.4%	7.94µM*
Nc1cc(CN2C(=O)c3ccccc3C2=O)cc(Cl)c1O	9.2%	?	-23.0%	10µM*
FC(F)(F)c1cc(-c2ccc3c(c2)OCO3)nc(NCc2ccco2)n1	?	2.8%	12.3%	20µM*
Oc1c(Cl)cc(Cl)c2c1NCCC2	5.3%	5.01µM*	-16.6%	1.58µM*
Cc1cccn2cc(CCNS(=O)(=O)c3ccc4c(c3)OCCO4)nc12	10µM*	-1.6%	·	-1.5%
CN(C)C(=O)c1ccc(-c2nc(NCc3ccccc3)c3ccccc3n2)cc1	2µM*	4.9%	-21.1%	-9.9%
COCCOC(=O)c1[nH]c2c(c1C)C(=O)CC(c1cc(OC)ccc1OC)C2 (configuration not stated)	?	1.7%	·	-1.3%
Nc1ccc(-n2c(N)c(C(=O)NCc3ccc4c(c3)OCO4)c3nc4ccccc4nc32)cc1	12.6µM*	·	-6.3%	-9.9%
O=C1S/C(=C\c2ccc(N3CCOCC3)o2)C(=O)N1Cc1ccc(F)cc1	·	5.01µM*	·	·
CCCn1c2ccccc2c2nnc(SCC(=O)Nc3nnc(CC(=O)OCC)s3)nc21	·	-9.0%	·	·

High-throughput results deposited in PubChem BioAssay by National Center for Advancing Translational Sciences (NCATS).
